Among the data in PubChem BioAssay (EPA / NIEHS) are AC50 and outcome values, retold here.

Each structure is given as a SMILES string. Results filed as inconclusive are left out. Calls of active or inactive are those of the source. Rule for the calls: active = hit-call score of the fitted dose curve at least 0.9, where 1 is the maximum; inconclusive = response in the unintended direction; inactive = score below 0.9.

Read-out in this assay: Cytochrome P450 2B6 (Homo sapiens) (UniProt P20813)
The assay is described as follows: CLD_CYP2B6_6hr: CellzDirect (CLD) Gene Expression Assay for xenobiotic metabolism (CYP2B6) at 6 hours (AID 2283677).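 Note: actives raise CYP2B6 transcript above DMSO baseline so AC50 marks an inducer.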 The procedure:
CLD_6hr is a cell-based, multiplexed-readout assay that uses hepatocyte, a human liver primary cell, with measurements taken at 6 hours after chemical dosing in a 96-well plate.CLD_CYP2B6_6hr is one of 16 assay component(s) measured or calculated from the CLD_6hr assay. It is designed to make measurements of mRNA induction, a form of inducible reporter, as detected with chemiluminescence signals by Quantitative Nuclease Protection Assay (qNPA) technology.Data from the assay component CLD_CYP2B6_6hr was analyzed at the endpoint, CLD_CYP2B6_6hr, in the positive analysis fitting direction relative to DMSO as the negative control and baseline of activity. Using a type of inducible reporter, gain-of-signal activity can be used to understand changes in the reporter gene as they relate to the gene CYP2B6. Furthermore, this assay endpoint can be referred to as a primary readout. To generalize the intended target to other relatable targets, this assay endpoint is annotated to the cyp intended target family, where subfamily is xenobiotic metabolism.
Human hepatocyte cultures were treated daily for two consecutive days with fresh dosing solutions containing appropriate concentrations of the 320 ToxCast chemicals (chemical identities were blinded to CellzDirect and other ToxCast collaborators), vehicle control (0.2% DMSO), and positive control inducers as summarized in Table 1. Due to the large number of treatment groups and chemicals examined, the ToxCast chemicals were divided into two groups (spanning two independent cultures of hepatocytes from separate donor preparations (Hu778: ToxCast plates 1 and 2; Hu776: ToxCast plates 3 and 4). Each preparation of human hepatocyte cultures was treated with respective vehicle control, medium only control, set of six positive controls/reference chemicals for the five hepatic receptor pathways, and a subset of eight of the ToxCast chemicals (indoxacarb, pyrithiobac-sodium, norflurazon, cyhalofop-butyl, methomyl, thiram, acetochlor, and propiconazole). These replicate data, coupled with internal replicates designed within the blinded ToxCast chemical library, provided additional data to evaluate interindividual differences between hepatocyte preparations and their potential impact on chemical profiles.Cell morphology and integrity were evaluated using phase-contrast microscopy as an indicator of hepatocyte cell health (Tyson & Green, 1987). Cultures for each treatment group (i.e., media, vehicle [0.2% DMSO], positive control inducers [multiple concentrations], and the ToxCast chemicals [multiple concentrations]) were observed and cell morphology was assessed relative to vehicle control cultures at each harvest time point (0, 6, 24, or 48 h). […] Images were evaluated at the conclusion of the study to assess changes in cell integrity and account for the effects of chemical exposure on uncharacteristic changes in concentration-dependent gene expression profiles. The results from these determinations of apparent cytotoxicity were annotated (yes/no) alongside the corresponding qNPA data for reference.At the conclusion of each treatment period, hepatocyte cultures (96-well) were washed with 1 volume of HBSS, lysed by addition of 25 ul ArrayPlate lysis buffer (HTG, Tucson, AZ), and 70 ul/well of Denaturation Oil, denatured by incubation at 95C for 10 min, and frozen at approximately -70C until analysis by nuclease protection assay (qNPA) (Roberts et al., 2007). For qNPA analysis, cell lysates were thawed at 50C for approximately 30 min, qNPA probes were added, and samples were incubated at 95C for 10 min to begin the detection process by denaturing the target RNA, dissociating the duplexes and secondary structure hybridization. At the conclusion of the hybridization period, S1 nuclease reagent was added to each sample to digest all nonprotected nucleotides at 50C for 60-90 min. […]
As a reminder, the AC50 is the midpoint of the concentration-response curve, whichever way the signal moves. Consider `CCNP(=S)(OC)O/C(C)=C/C(=O)OC(C)C` (stereo not given), for which the AC50 is 0.84 µM (active).
`CCOP(=O)(OCC)Oc1nc(Cl)c(Cl)cc1Cl`: the concentration at half-maximal activity (AC50) was 7.26 µM (active).
Regarding `O=c1n(Cl)c(=O)n(Cl)c(=O)n1Cl`, the outcome was inactive.
Still for that read-out and setting: next, `CCCC(=NOCC)C1=C(O)CC(CC(C)SCC)CC1=O` (stereo not given): “inactive”.
For `CCCCC(O)(Cn1cncn1)c1ccc(Cl)cc1Cl` (stereo not given), the AC50 was 2.08 µM (active).
Same read-out and setting: the same measure for `CC(C)(C)C(=O)C(Oc1ccc(Cl)cc1)n1cncn1` (stereo not given): 3.95 µM (active).
The same measure, in the same setting: the same measure for `CCCN(CC)CC1COC2(CCC(C(C)(C)C)CC2)O1` (stereo not given): 13.4 µM (active).
Take `CS(=O)(=O)c1cc(C(F)(F)F)ccc1C(=O)c1cnoc1C1CC1`: the result was inactive.
On to `CC(C)NC(=O)N1CC(=O)N(c2cc(Cl)cc(Cl)c2)C1=O`, for which the concentration at half-maximal activity (AC50) was 20 µM (active).
Consider `Clc1nc(Cl)nc(Nc2ccccc2Cl)n1`, for which the result was inactive.
For the compound `COc1ccc(-c2ccccc2)cc1NNC(=O)OC(C)C`, the AC50 is 6.49 µM (active).
Still for that read-out and setting: next, `O=C(Nc1ccccc1-c1ccc(Cl)cc1)c1cccnc1Cl`: 0.504 µM (active); `COP(=S)(OC)SCn1nnc2ccccc2c1=O`: 0.448 µM (active).
Still for that read-out and setting: next, `C=CCOC(=O)C(C)(C)OC(=O)c1cc(-n2c(=O)cc(C(F)(F)F)n(C)c2=O)ccc1Cl`: 0.32 µM (active); `CSC(=O)c1c(C(F)F)nc(C(F)(F)F)c(C(=O)SC)c1CC(C)C`: 2.11 µM (active).
For `Cc1cnc(C2=NC(C)(C(C)C)C(=O)N2)c(C(=O)O)c1` (stereo not given), the result was inactive.
In the case of `COC(=O)NC(=S)Nc1ccccc1NC(=S)NC(=O)OC`, the half-maximal activity concentration (AC50) is 4.73 µM (active).
Still for that read-out and setting: the same measure for `Cc1c(COC(=O)[C@@H]2[C@H](/C=C(\Cl)C(F)(F)F)C2(C)C)cccc1-c1ccccc1`: 4.27 µM (active).
Still for that read-out and setting: next, `COCC(=O)N(c1c(C)cccc1C)C(C)C(=O)OC` (stereo not given): 2.5 µM (active).
As to `C=C(C)CN(CC)c1c([N+](=O)[O-])cc(C(F)(F)F)cc1[N+](=O)[O-]`, the compound was classed as inactive.
For the compound `CCC(C)n1c(=O)[nH]c(C)c(Br)c1=O` (stereo not given), the AC50 was 3.08 µM (active).
As to `CC1(C)C(C=C(Cl)Cl)C1C(=O)OC(C#N)c1cccc(Oc2ccccc2)c1` (stereo not given), the AC50 was 1.54 µM (active).
Consider `Nc1cnn(-c2ccccc2)c(=O)c1Cl`, for which the compound was called inactive.
For `O=C(O)c1c(Cl)ccc2cc(Cl)cnc12`, the result was inactive.
As to `CCCCOCN(C(=O)CCl)c1c(CC)cccc1CC`, the AC50 was 2.29 µM (active).
Still for that read-out and setting: the same measure for `CCOC(=O)C(C)OC(=O)c1cc(Oc2ccc(C(F)(F)F)cc2Cl)ccc1[N+](=O)[O-]` (stereo not given): 7.3 µM (active).
As to `COP(=O)(OC)O/C(C)=C/C(=O)N(C)C`, the outcome was inactive.
With `COCC(C)N(C(=O)CCl)c1c(C)csc1C` (stereo not given), the AC50 was 6.94 µM (active).
The same measure, in the same setting: the same measure for `CCOc1cc(C(C)(C)C)ccc1C1COC(c2c(F)cccc2F)=N1` (stereo not given): 4.69 µM (active).
The same measure, in the same setting: the same measure for `CC(C)N1C(=O)N(c2ccccc2)CSC1=NC(C)(C)C`: 7.11 µM (active).
As to `CNC(=O)N(C)c1nnc(C(C)(C)C)s1`, the compound was called inactive.
Regarding `CC1(C)CCC(=Cc2ccc(Cl)cc2)C1(O)Cn1cncn1` (stereo not given), the AC50 is 1.97 µM (active).
Still for that read-out and setting: the same measure for `Clc1cccc(C(Cl)(Cl)Cl)n1`: 1.9 µM (active); for `CC1(C)C(C(=O)OC(C#N)c2cccc(Oc3ccccc3)c2)C1(C)C` (stereo not given): 4.01 µM (active); for `CCCCC(C#N)(Cn1cncn1)c1ccc(Cl)cc1` (stereo not given): 2.77 µM (active).
The same measure, in the same setting: the same measure for `CNC(=O)Oc1cccc2ccccc12`: 6.15 µM (active).
Regarding `COc1cc(OC)nc(NC(=O)NS(=O)(=O)c2ncccc2OCC(F)(F)F)n1`, the compound was classed as inactive.
Regarding `CC1(C)CON(Cc2ccccc2Cl)C1=O`, the AC50 was 3.31 µM (active).
The same measure, in the same setting: next, `COC(=O)c1c(C(F)F)nc(C(F)(F)F)c(C2=NCCS2)c1CC(C)C`: 0.277 µM (active).
Same read-out and setting: the same measure for `Cc1nc(N(C)C)nc(OC(=O)N(C)C)c1C`: 3.94 µM (active).
